Laboratory results as given in PubChem BioAssay AID1159577 (Broad Institute, 2015).
Among all 1,300 compounds or so, about 240 (18%) were called active. Another 8% or so got no clear call; they are omitted. How the calls were made is not given here. The list is a sample of the results. Results with a measured potency or affinity are listed apart.

Assay: toxicity to human hepatoma HepG2 cells – cell-based, cherry-picked samples, cytotoxicity control, dose response (AID 1159577)
Conditions: HepG2 cytotoxicity counterscreen, plate reader; series mostly up to 19.5 µM
For `O=C(c1ccccn1)N1CC(=O)N2[C@H](CO)[C@@H](c3ccc(C#CCc4ccccc4)cc3)[C@@H]2C1`, the outcome was “inactive”.
For `CCCNC(=O)c1cc2c(c(-c3cccc(-c4cc5ccccc5o4)c3)n1)[C@@H](CCO)N(C(=O)NC(C)C)C2`, the outcome was “inactive”.
In the case of `N#Cc1ccc(-c2ccc(C3[C@@H]4CN(C(=O)C5CCC5)C[C@H]3N4)cc2)cc1` (stereo not given in full), the outcome is reported as “inactive”.
In the case of `O=C(C1CCC1)N1C[C@@H]2N[C@H](C1)C2c1ccc(-c2ccccc2F)cc1` (stereo not given in full), the outcome is reported as “inactive”.
For `C/C=C/c1ccc([C@H]2[C@H](CO)N(S(=O)(=O)Cc3ccccc3)C23CN(C(=O)C2CCCC2)C3)cc1`, the outcome was “inactive”.
For `CCCNC(=O)N1CCC2(CC1)CN(Cc1cccc(F)c1)[C@@H](CO)c1[nH]c3cc(OC)ccc3c12`, the outcome was “inactive”.
For `C[C@@H]1CN([C@@H](C)CO)C(=O)c2cccc(NC(=O)C3CC3)c2O[C@H]1CN(C)Cc1ccc(-c2ccccc2)cc1`, the outcome was “inactive”.
For `C[C@H](CO)N1C[C@H](C)[C@H](CN(C)S(=O)(=O)c2ccccc2)Oc2ccc(NC(=O)Cc3cn(C)c4ccccc34)cc2C1=O`, the outcome was “inactive”.
With `C[C@H]1CN([C@@H](C)CO)S(=O)(=O)c2ccc(C#Cc3ccccc3F)cc2O[C@@H]1CN(C)C(=O)c1ccc2c(c1)OCO2` the outcome was “inactive”.
For `CO[C@H]1CN(C)C(=O)c2cc(NC(C)=O)ccc2OC[C@H](C)N(Cc2ccncc2)C[C@H]1C`, the outcome was “inactive”.
In the case of `C[C@@H]1CN([C@@H](C)CO)C(=O)Cc2cc(NC(=O)NC3CCCCC3)ccc2O[C@H]1CN(C)C(=O)Nc1cccc2ccccc12`, the outcome is reported as “inactive”.
With `COc1ccc(C#Cc2ccc3c(c2)[C@H]2[C@H](CCN2Cc2ccncc2)[C@H](CO)N3)cc1` the outcome was “inactive”.
For `CCCC#Cc1ccc2c(c1)[C@H]1[C@H](CCN1Cc1ccccc1F)[C@@H](CO)N2`, the outcome was “inactive”.
In the case of `COc1ccccc1-c1ccc2c(c1)[C@@H]1[C@@H](CCN1C(=O)C1CCCCC1)[C@@H](CO)N2`, the outcome is reported as “inactive”.
With `COc1ccc(C#Cc2ccc3c(c2)[C@H]2[C@H](CCN2Cc2nccs2)[C@H](CO)N3)cc1` the outcome was “inactive”.
For `COc1ccccc1-c1ccc2c(c1)[C@H]1[C@H](CCN1C(=O)C1CCCC1)[C@@H](CO)N2`, the outcome was “inactive”.
With `COc1ccc(C#Cc2ccc3c(c2)[C@H]2[C@H](CCN2Cc2ccncc2)[C@@H](CO)N3)cc1` the outcome was “inactive”.
In the case of `OC[C@H]1CC[C@@H]2O[C@H](CCc3ccc(C#CCc4ccccc4)cc3)[C@H](n3cc(-c4ccccc4)nn3)C[C@@H]2O1`, the outcome is reported as “inactive”.
For `O=C(Cc1cccnc1)N1CC[C@H]2[C@H](CO)Nc3ccc(C#Cc4cccc(F)c4)cc3[C@H]21`, the outcome was “inactive”.
For `COCC(=O)N1[C@H](CO)[C@@H](c2ccccc2)C12CN(Cc1cc(F)ccc1F)C2`, the outcome was “inactive”.
For `COc1ccccc1-c1ccccc1[C@@H]1[C@@H](C#N)N(C(=O)C2CC2)[C@@H]1CO`, the outcome was “inactive”.
In the case of `COc1ccc2c3c(n(C)c2c1)[C@@H](CO)N(CC1CCCCC1)CC31CCN(C(=O)CN(C)C)CC1`, the outcome is reported as “inactive”.
With `COc1ccc(C#Cc2ccc3c(c2)[C@H]2[C@H](CCN2C(=O)C2CCCC2)[C@@H](CO)N3)cc1` the outcome was “inactive”.
In the case of `CCCNC(=O)N1[C@@H](C#N)[C@H](c2ccccc2-c2ccccc2F)[C@@H]1CO`, the outcome is reported as “inactive”.
With `COc1ccc(NC(=O)N(C)C[C@@H]2Oc3cc(-c4ccc(C)cc4)ccc3S(=O)(=O)N([C@@H](C)CO)C[C@H]2C)cc1` the outcome was “inactive”.
In the case of `COc1ccc2c3c(n(C)c2c1)[C@@H](CO)N(C(=O)Nc1ccc(F)cc1)CC31CN(C(=O)c2ccc3c(c2)OCO3)C1`, the outcome is reported as “inactive”.
For `COc1ccc2c3c([nH]c2c1)[C@@H](CO)N(Cc1cc(F)ccc1F)CC31CN(C(=O)CN(C)C)C1`, the outcome was “inactive”.
For `CC(C)(C)[S@@](=O)N1Cc2cc(C(=O)NCCc3ccncc3)nc(-c3cccc(-c4ccccc4)c3)c2[C@H]1CCO`, the outcome was “inactive”.
For `COc1ccc2c3c(n(C)c2c1)[C@@H](CO)N(C(=O)C1CCCC1)CC31CN(C(=O)Nc2cccc(F)c2)C1`, the outcome was “inactive”.
For `CCCC#Cc1ccc([C@H]2[C@@H](CO)N(C(=O)C3CCCCC3)[C@H]2C#N)cc1`, the outcome was “inactive”.
With `N#C[C@H]1[C@@H](c2ccc(C#CC3CCCC3)cc2)[C@@H](CO)N1S(=O)(=O)Cc1ccccc1` the outcome was “inactive”.
In the case of `CCS(=O)(=O)N1[C@H](CO)[C@H](c2ccc(C#Cc3ccccc3F)cc2)[C@@H]1C#N`, the outcome is reported as “inactive”.
In the case of `COc1cccc(C#Cc2ccc([C@@H]3[C@@H](C#N)N(C(=O)c4ccccn4)[C@H]3CO)cc2)c1`, the outcome is reported as “inactive”.
In the case of `N#C[C@H]1[C@H](c2ccc(C#CC3CCCCC3)cc2)[C@@H](CO)N1S(=O)(=O)c1ccccc1`, the outcome is reported as “inactive”.
For `N#C[C@H]1[C@@H](c2ccc(C#CC3CC3)cc2)[C@H](CO)N1S(=O)(=O)c1ccccc1`, the outcome was “inactive”.
For `COc1ccc(C#Cc2ccc3c(c2)[C@H]2[C@H](CCN2Cc2nccs2)[C@@H](CO)N3)cc1`, the outcome was “inactive”.
In the case of `CCCN1C[C@@H](C)[C@H](OC)CN(C)C(=O)c2ccc(NC(=O)c3ccc4c(c3)OCO4)cc2OC[C@H]1C`, the outcome is reported as “inactive”.
In the case of `CC(C)(O)C#Cc1cccc(-c2nc(C(=O)N[C@@H]3CCN(Cc4ccccc4)C3)cc3c2[C@H](CCO)N(S(=O)C(C)(C)C)C3)c1` (stereo not given in full), the outcome is reported as “inactive”.
In the case of `CCCC#Cc1cnc2c(c1)C(=O)N([C@@H](C)CO)C[C@H](C)[C@H](CN(C)C(=O)Nc1cccc(F)c1)O2`, the outcome is reported as “inactive”.
For `C[C@H](CO)N1C[C@H](C)[C@H](CN(C)S(=O)(=O)c2ccccc2)Oc2cc(C#Cc3ccncc3)ccc2S1(=O)=O`, the outcome was “inactive”.
For `C[C@@H]1CN([C@@H](C)CO)C(=O)c2cccc(NC(=O)c3cnccn3)c2O[C@@H]1CN(C)Cc1ccc(C(F)(F)F)cc1`, the outcome was “inactive”.
With `CC(C)(C)S(=O)N1Cc2cc(C(=O)NCc3ccc4c(c3)OCO4)nc(-c3cccc(C#CCC4CCCC4)c3)c2[C@@H]1CCO` (stereo not given in full) the outcome was “inactive”.
In the case of `COc1ccc(-c2ccc([C@@H]3[C@@H](CO)N4C(=O)CN(C(=O)C5CCCC5)C[C@@H]34)cc2)cc1`, the outcome is reported as “inactive”.
In the case of `C[C@@H]1CN([C@@H](C)CO)C(=O)c2cccc(NC(=O)Nc3ccc4c(c3)OCO4)c2O[C@@H]1CN(C)C(=O)Nc1ccc2c(c1)OCO2`, the outcome is reported as “inactive”.
For `O=C(c1cccnc1)N1CC2(C1)[C@@H](c1ccccc1)[C@@H](CO)N2C(=O)CC1CC1`, the outcome was “inactive”.
In the case of `COc1ccc(S(=O)(=O)N2CCC3(CC2)CN(Cc2ccncc2)[C@H](CO)c2[nH]c4cc(OC)ccc4c23)cc1`, the outcome is reported as “inactive”.
In the case of `COc1cccc(-c2ccc3c(c2)[C@H]2[C@H](CCN2C(=O)C2CCCCC2)[C@@H](CO)N3)c1`, the outcome is reported as “inactive”.
With `C[C@@H]1CN([C@@H](C)CO)C(=O)c2cccc(NC(=O)c3nc4ccccc4s3)c2O[C@H]1CN(C)C(=O)NC1CCCCC1` the outcome was “inactive”.
With `N#C[C@@H]1[C@H](c2ccc(-c3cccc(F)c3)cc2)[C@@H](CO)N1C(=O)NC1CCCC1` the outcome was “inactive”.
With `OC[C@H]1[C@@H](c2ccc(-c3cccnc3)cc2)[C@H]2CN(CC3CC3)CCCCN21` the outcome was “inactive”.
In the case of `OC[C@H]1[C@@H](c2ccc(-c3cccnc3)cc2)[C@@H]2CN(CC3CC3)CCCCN12`, the outcome is reported as “inactive”.
For `N#C[C@@H]1[C@H](c2ccc(-c3cccc(F)c3)cc2)[C@H](CO)N1C(=O)NC1CCCC1`, the outcome was “inactive”.
With `OC[C@@H]1Nc2ccc(C3=CCCCC3)cc2[C@@H]2[C@H]1CCN2Cc1nccs1` the outcome was “inactive”.
In the case of `C[C@H]1CN([C@@H](C)CO)C(=O)c2c(c3ccccc3n2C)-c2ccccc2CO[C@@H]1CN(C)Cc1ccc(Oc2ccccc2)cc1`, the outcome is reported as “inactive”.
For `C[C@@H]1CN([C@@H](C)CO)C(=O)c2c(c3ccccc3n2C)-c2ccccc2CO[C@@H]1CN(C)Cc1ccc(Oc2ccccc2)cc1`, the outcome was “inactive”.
In the case of `C[C@@H]1CN([C@@H](C)CO)C(=O)c2c(c3ccccc3n2C)-c2ccccc2CO[C@@H]1CN(C)C(=O)c1cc(Cl)cc(Cl)c1`, the outcome is reported as “inactive”.
With `C[C@@H]1CN([C@@H](C)CO)C(=O)c2c(c3ccccc3n2C)-c2ccccc2CO[C@H]1CN(C)Cc1ccc(Cl)c(Cl)c1` the outcome was “inactive”.
For `C[C@@H]1CN([C@H](C)CO)S(=O)(=O)c2ccc(-c3cccc(C(=O)N(C)C)c3)cc2O[C@H]1CN(C)Cc1ccc2c(c1)OCO2`, the outcome was “inactive”.
In the case of `COCC#Cc1ccc(CC[C@H]2O[C@H]3CC[C@H](CO)O[C@H]3C[C@@H]2n2cc(C3CC3)nn2)cc1`, the outcome is reported as “inactive”.
With `COc1cccc(NC(=O)N2CC(=O)N3[C@H](CO)[C@@H](c4ccc(C#CCC5CCCC5)cc4)[C@H]3C2)c1` the outcome was “inactive”.
In the case of `COc1ccc2c3c(n(C)c2c1)[C@H](CO)N(C(=O)Nc1ccc(F)cc1)CC31CCN(Cc2cccnc2)CC1`, the outcome is reported as “inactive”.
With `Cc1ccc(-c2ccc([C@H]3[C@@H](CO)N4C(=O)CN(C(=O)Nc5cccc(F)c5)C[C@H]34)cc2)cc1` the outcome was “inactive”.
In the case of `COc1cccc(C#Cc2ccc([C@H]3[C@@H](CO)N4C(=O)CN(C(=O)Cc5ccccc5)C[C@H]34)cc2)c1`, the outcome is reported as “inactive”.
For `C[C@H]1CN([C@@H](C)CO)C(=O)c2c(c3ccccc3n2C)-c2ccccc2CO[C@H]1CN(C)C(=O)c1cc(Cl)cc(Cl)c1`, the outcome was “inactive”.
For `CCS(=O)(=O)N1CCC2(CC1)CN(Cc1cc(F)ccc1F)[C@H](CO)c1c2c2ccc(OC)cc2n1C`, the outcome was “inactive”.
In the case of `CCCNC(=O)Nc1ccc2c(c1)OC[C@@H](C)N(CC1CCCC1)C[C@@H](C)[C@H](OC)CN(C)C2=O`, the outcome is reported as “inactive”.
For `COc1ccc2c3c([nH]c2c1)[C@H](CO)N(Cc1ccccc1OC)CC31CCN(S(=O)(=O)c2ccccc2)CC1`, the outcome was “inactive”.
In the case of `COc1ccc2c3c([nH]c2c1)[C@H](CO)N(C(=O)C1CCOCC1)CC31CCN(Cc2nccs2)CC1`, the outcome is reported as “inactive”.
With `O=C(C[C@H]1C[C@@H]2c3cc(NS(=O)(=O)c4ccc(F)cc4)ccc3O[C@@H]2[C@@H](CO)O1)N1CCc2ccccc2C1` the outcome was “inactive”.
With `O=C(c1ccccc1F)N1CC(=O)N2[C@H](C1)[C@@H](c1ccc(-c3cccnc3)cc1)[C@@H]2CO` the outcome was “inactive”.
